In the library only some 2.3% were active in any assay of this set; here they are far more common.
ANO1 block = TMEM16A chloride channel inhibitors, primary screen, cell-based, HTS | Anoctamin-1 (Mus musculus), Q8BHY3 | HEK293 TMEM16A/YFP iodide influx fluorescence, ionomycin | normalized B-score (activity score, 25-100; higher = stronger inhibition) at 10 µM | 1.2% of 310,000 active;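 active = ratio plate-corrected score three or more library SD toward inhibition, starting fluorescence score within five deviations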;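 note: score derived from kinetic fluorescence span divided by baseline fluorescence per well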
Target sequence (Q8BHY3 whole entry, looked up): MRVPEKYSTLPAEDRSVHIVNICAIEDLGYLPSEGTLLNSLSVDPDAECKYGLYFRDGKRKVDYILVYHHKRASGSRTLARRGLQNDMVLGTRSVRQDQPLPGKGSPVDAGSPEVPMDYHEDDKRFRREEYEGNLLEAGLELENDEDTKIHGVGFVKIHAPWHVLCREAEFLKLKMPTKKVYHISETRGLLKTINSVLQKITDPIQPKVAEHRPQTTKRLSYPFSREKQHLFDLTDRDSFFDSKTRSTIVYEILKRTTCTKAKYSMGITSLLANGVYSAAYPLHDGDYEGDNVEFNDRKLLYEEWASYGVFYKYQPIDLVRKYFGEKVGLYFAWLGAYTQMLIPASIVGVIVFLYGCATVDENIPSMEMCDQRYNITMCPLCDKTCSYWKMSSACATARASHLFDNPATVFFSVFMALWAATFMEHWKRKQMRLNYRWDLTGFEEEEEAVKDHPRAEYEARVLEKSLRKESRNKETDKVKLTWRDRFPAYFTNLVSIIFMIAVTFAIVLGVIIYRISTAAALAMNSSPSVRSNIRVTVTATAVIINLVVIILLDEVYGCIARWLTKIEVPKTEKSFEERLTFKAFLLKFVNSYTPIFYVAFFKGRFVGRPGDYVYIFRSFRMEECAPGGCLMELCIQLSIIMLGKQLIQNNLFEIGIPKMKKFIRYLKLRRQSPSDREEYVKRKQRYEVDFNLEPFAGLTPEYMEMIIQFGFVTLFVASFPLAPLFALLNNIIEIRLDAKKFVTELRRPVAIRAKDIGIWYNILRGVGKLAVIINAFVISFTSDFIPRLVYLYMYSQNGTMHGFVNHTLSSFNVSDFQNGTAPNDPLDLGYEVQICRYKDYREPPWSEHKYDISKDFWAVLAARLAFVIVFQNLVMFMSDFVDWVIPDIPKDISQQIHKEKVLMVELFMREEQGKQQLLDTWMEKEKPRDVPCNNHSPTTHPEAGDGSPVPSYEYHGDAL
CHT allo act = CHT positive allosteric modulators, primary screen, cell-based, membrane potential dye, choline EC20; AID 488977, 2010; CHT-expressing cells; stronger effect = higher value; LV-AA mutant CHT in HEK293 cells; 0.49% of 310,000 active; B-score at 10 µM; High affinity choline transporter 1 (Homo sapiens), Q9GZV3;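 active = initial fluorescence not abnormally high and integrated response B-score, plate-corrected, over 3 SD above library mean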
CHT block = inhibitors of human choline transporter CHT; CHT-expressing cells, membrane potential dye, choline response; stronger effect = lower value; B-score at 10 µM; 0.86% of 310,000 active;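 active = B-score over 3 SD under the library average, and starting fluorescence ratio not unusually high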;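 note: choline stimulus applied at its EC90 after an EC20 pre-addition; B-score computed on integrated fluorescence ratio after choline addition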
ANO1 activ = TMEM16A chloride channel activators or potentiators, primary screen, cell-based, HTS. B-score at 10 µM. AID 623877, 2012. 0.3% of 340,000 active. HEK293 TMEM16A/YFP-H148Q/I152L, iodide quench fluorescence; stronger effect = lower value. Anoctamin-1 (Mus musculus), Q8BHY3;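 active = fluorescence-ratio B-score plate-corrected deviation score at least 3 library SD below zero, with starting fluorescence score within 5 deviations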;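 note: channel opened by trigger with iodide after compound preincubation; score built on the fluorescence ratio of max minus min over baseline; more negative score means more quench and so TMEM16A activation or potentiation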
TMEM16A reconf = TMEM16A chloride channel inhibitors, confirmation, cell-based, re-confirmation; shares compounds with ANO1 block; HEK293 TMEM16A/YFP-H148Q, iodide quench fluorescence; ionomycin added to raise cell calcium; inhibition, % at 10 µM; 39% of 2,300 active; AID 652189, 2013;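 active = mean duplicate percent inhibition, scaled so buffer wells are 0 and the reference blocker 100, over three buffer SD above buffer mean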
HEK293 Ca mobil = calcium mobilization in TMEM16A/YFP HEK293 cells, confirmation, counter-screen for TMEM16A inhibitor project. shares compounds with ANO1 block. Fluo4 calcium mobilization. calcium response (% of ionomycin), % at 10 µM. 2% of 2,300 active. AID 652231, 2013;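 active = duplicate-averaged calcium signal over 20% of the ionomycin maximum, relative to buffer baseline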;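 note: each well's signal is peak minus trough fluorescence divided by its pre-addition baseline; 0% = buffer wells and 100% = ionomycin wells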
YFP-HEK293 quench = iodide YFP quench changes in parental YFP-HEK293, counter-screen for TMEM16A inhibitor project, cell-based | AID 652233, 2013 | YFP ratio F(max-min)/F0 at 10 µM | shares compounds with ANO1 block | 2,300 tested, under 10 active | ionomycin;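 active = yellow fluorescent protein signal ratio exceeding the buffer control mean by over 5 SD of those controls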;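 note: ratio is mean of duplicate wells from kinetic YFP trace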
ClC-1 rat inh = ClC-1 chloride channel inhibition, selectivity assay for TMEM16A inhibitor project, cell-based, voltage-dependent ClC-1. shares compounds with ANO1 block. CHO ClC-1-YFP, iodide influx fluorescence quench; iodide control reads 0, buffer control 100. ratio percent, % at 10 µM. 2,300 tested, under 10 active. AID 652236, 2013;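 active = duplicate-mean ratio percent above the mean of iodide-only control wells, which defines zero, plus 5 of their SD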;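 note: higher percent means stronger block of ClC-1 iodide influx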
Starred values were filed as active, the others as inactive; i = inactive; nt = not tested or not shown.

SMILES | ANO1 block | CHT allo act | CHT block | ANO1 activ | TMEM16A reconf | HEK293 Ca mobil | YFP-HEK293 quench | ClC-1 rat inh
CN1c2ccsc2C(O)=C(C(=S)Nc2ccc(F)c(Cl)c2)S1(=O)=O | 25* | i | i | i | 21.0%* | i | -1.14 | -9.5
CCN1CCN(C(c2cc3cccc(C)c3[nH]c2=O)c2nnnn2Cc2ccccc2)CC1 (stereo unspecified) | 25* | i | i | i | i | i | -0.974 | -3.5
CCc1cc2cc3c(cc2nc1SCC(=O)OC(C)C)OCO3 | 100* | i | i | i | i | i | -0.997 | -15.5
Fc1ccc(-c2cc3nc(-c4ccccc4)cc(N4CCOCC4)n3n2)cc1 | i | i | i | i | nt | nt | nt | nt
CN(Cc1ccncn1)C(=O)CC1C(=O)NCCN1Cc1cccc(Oc2ccccc2)c1 (stereo unspecified) | i | i | i | i | nt | nt | nt | nt
S=C(NCCCN1CCOCC1)Nc1ccc(N2CCOCC2)cc1 | i | i | i | i | nt | nt | nt | nt
CCn1c(C)[n+](Cc2ccccc2)c2ccc(Cl)cc21 | i | i | i | i | nt | nt | nt | nt
CC1CCCCN1CC(=O)Nc1cc(S(=O)(=O)N2CCOCC2)ccc1N1CCCC1 (stereo unspecified) | i | i | i | i | nt | nt | nt | nt
COCC(=O)NCCSc1c(C)[nH]c2ccccc12 | 100* | i | i | i | i | i | -0.923 | -7.0
FC(F)C(F)(F)c1cc(-c2ccc(Cl)cc2)n[nH]1 | 100* | i | i | i | 97.0%* | i | -0.938 | -27.5
O=C(Cc1cccs1)Nc1ccc(S(=O)(=O)Nc2ncccn2)cc1 | 25* | i | i | i | i | i | -1.11 | -6.5
CCCN(CCC)CCN1C(=O)C2C(C(=O)Nc3cccc(SC)c3)C3C=CC2(O3)C1C(=O)NC1CCCCC1 (stereo unspecified) | 100* | i | i | i | i | i | -1.1 | -1.0
Cc1oc(-c2ccc(Cl)cc2)nc1CN1CCC(C(=O)NCCCN2CCOCC2)CC1 | i | i | i | i | nt | nt | nt | nt
CC1CCCC(NC(=O)CCn2c(=O)oc3ccccc32)C1C (stereo unspecified) | i | i | i | i | nt | nt | nt | nt
O=C(O)CCNS(=O)(=O)c1ccc2ccccc2c1 | 100* | i | i | i | i | i | -0.94 | -4.5
Cc1cc(C(=O)CSc2nnc(-c3cccs3)o2)c(C)n1-c1ccccc1 | 100* | i | i | i | i | i | -1.28 | -6.0
COc1ccc(-c2ncnc(C(F)(F)F)c2-c2csc(C)n2)c(O)c1 | i | i | i | i | nt | nt | nt | nt
CCOC(=O)CSc1nc(-c2cccs2)nc2c1c(=O)n(C)c(=O)n2C | i | i | i | i | nt | nt | nt | nt
COc1ccc(C(CNC(=O)c2ccc(-c3cccc(C(F)(F)F)c3)o2)N2CCOCC2)cc1 (stereo unspecified) | i | i | i | i | nt | nt | nt | nt
O=C(C1CCC1)N1CCN(c2ccnc3cc(Cl)ccc23)CC1 | i | i | i | i | nt | nt | nt | nt
COC(=O)c1ccc(CSc2nnnn2-c2ccccc2)o1 | 100* | i | i | i | i | i | -0.913 | -2.5
CC(C)(C)C1=Nn2c(nnc2-c2ccccn2)SC1 | i | i | i | i | i | i | -1.22 | -15.0
O=C(O)c1cccc(-c2noc(-c3cccc(Cl)c3)n2)c1 | nt | nt | nt | i | nt | nt | nt | nt
CCOC(=O)c1cnc2sc3c(n2c1=O)CCCC3 | 100* | i | i | i | i | i | -1.12 | -8.0
CN(C)c1ccc(CNC(=O)c2ccc(CNc3c(N4CCCCC4)c(=O)c3=O)cc2)cc1 | i | i | i | i | nt | nt | nt | nt
SMILES | ANO1 block | CHT allo act | CHT block | ANO1 activ | TMEM16A reconf | HEK293 Ca mobil | YFP-HEK293 quench | ClC-1 rat inh
C=CCc1cc(C(=O)N2CCCCC2)ccc1O | i | i | i | i | nt | nt | nt | nt
O=C(OCC(=O)N(Cc1ccccc1)Cc1ccccc1)c1ccccc1O | nt | nt | nt | i | nt | nt | nt | nt
COc1ccccc1CCNC(=O)c1ccc2nc[nH]c2c1 | i | i | i | i | nt | nt | nt | nt
Cc1cc(OCC(=O)Nc2ccncc2)c(C)cc1Br | 25* | i | i | i | 34.0%* | i | -0.876 | 0.5
C=CCNC(=O)/C(C#N)=C/c1ccc(OS(=O)(=O)c2ccc(C)cc2)c(OC)c1 | i | i | i | i | nt | nt | nt | nt
CCCCCSc1nnc(-c2cc(Br)ccc2N)c(=O)[nH]1 | 25* | i | i | i | i | i | -1.16 | -11.0
COc1cc(NC(=O)NS(=O)(=O)c2ccc(C)cc2)cc(OC)c1 | i | i | i | i | nt | nt | nt | nt
COCCCNC(=O)CCc1ccccc1 | i | i | i | i | nt | nt | nt | nt
COCCN(C(=O)CCC(=O)Nc1nccs1)C(C(=O)NC(C)(C)C)c1ccc(C)cc1 (stereo unspecified) | i | i | i | i | nt | nt | nt | nt
O=C(CN(Cc1ccccc1)S(=O)(=O)c1ccccc1)N/N=C/c1ccccc1C(=O)O | i | i | i | i | nt | nt | nt | nt
CCN(CC)c1ccc(C=Nc2cc(C)cc(C)c2)c(O)c1 | 25* | i | i | -5.19* | i | i | -1.13 | -3.0
N/C(CS(=O)(=O)c1ccc(F)cc1)=N\O | i | i | i | i | nt | nt | nt | nt
Cc1ccc(CN2C(=O)CCC2C(=O)NCc2ccccc2Cl)cc1 (stereo unspecified) | i | i | i | i | nt | nt | nt | nt
CC(C)CC(COCc1ccc(F)cc1)N1CCN(C(=O)c2cccc(C(F)(F)F)c2)CCC1=O (stereo unspecified) | i | i | i | i | nt | nt | nt | nt
O=c1[nH]c2ccccc2nc1/C=C/c1ccc(F)cc1 | i | i | i | i | i | i | -1.07 | 23.0
CCN(c1ccccc1)S(=O)(=O)c1ccc(F)c(C(=O)O)c1 | i | i | i | i | nt | nt | nt | nt
COc1cc2c(cc1NC(=O)CCCCCN1C(=O)CCC1=O)oc1ccccc12 | 25* | i | i | i | i | i | -1.16 | -8.0
O=C(c1cc(C(=O)NCCc2ccccc2)c(=O)n(CCc2ccccc2)c1)c1cc(Cl)ccc1O | i | i | i | i | nt | nt | nt | nt
CCOC(=O)c1sc(N2C(=O)C(O)=C(C(=O)c3ccco3)C2c2cccc(Cl)c2)nc1C (stereo unspecified) | 25* | i | i | i | i | i | -0.726 | -7.5
CC(C)Cc1ccc(CN2CCCC(NC(=O)c3ccnn3C)C2)cc1 (stereo unspecified) | 25* | i | i | i | i | i | -1.24 | -8.0

Source: PubChem BioAssay (Johns Hopkins Ion Channel Center)
